The campaign covered roughly 5,500 compounds. About 2,000 (36%) were called active. Another 18% or so got no clear call; they are omitted. No stated cut-off is given here; in the data, active means normalized growth mostly below about 0.91 (no sharp cut-off); inconclusive means no clear call, values can overlap the other calls; inactive means mostly above about 0.92. The list shows a part of the results.
Assay: chemical genetic growth profiling, strain panel (AID 1159580);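 further: tested at 20 µM; growth read once vehicle control cultures reached saturation at 30 °C; 1 = growth at the plate median or of vehicle wells; lower values mean less growth of the strain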
Conditions: growth OD

Measured: normalized growth

CN(C)CCCO[C@H]1[C@@H](C(O)CO)OC2OC(C)(C)O[C@@H]21 (some centres not stated)
active: S. cerevisiae deletion strains, locus YKR001C, strain vps1, active compounds read low 0.867 | S. cerevisiae deletion strains, locus YLR418C, strain cdc73, active compounds read low 0.748 | S. cerevisiae deletion strains, locus YMR223W, strain ubp8, active compounds read low 0.902 | S. cerevisiae deletion strains, locus YNL307C, strain MCK1, active compounds read low 0.871 | S. cerevisiae deletion strains, locus YOR184W, strain ser1, active compounds read low 0.872
inactive: S. cerevisiae deletion strains, locus YJR075W, strain HOC1, active compounds read low 0.981 | S. cerevisiae deletion strains, locus YKL009W, strain mrt4, active compounds read low 0.988 | S. cerevisiae deletion strains, locus YKL068W, active compounds read low 0.99 | S. cerevisiae deletion strains, locus YKL085W, strain MDH1 (second series), active compounds read low 1.01 | S. cerevisiae deletion strains, locus YKL085W, strain MDH1, active compounds read low 1.01 | S. cerevisiae deletion strains, locus YKL160W, strain elf1, active compounds read low 0.975 | S. cerevisiae deletion strains, locus YKL190W, strain CNB1, active compounds read low 0.97 | S. cerevisiae deletion strains, locus YKR026C, strain gcn3, active compounds read low 0.991 | S. cerevisiae deletion strains, locus YKR091W, strain srl3, active compounds read low 0.98 | S. cerevisiae deletion strains, locus YLL001W, strain dnm1, active compounds read low 0.94 | S. cerevisiae deletion strains, locus YLL026W, active compounds read low 0.985 | S. cerevisiae deletion strains, locus YLL041C, strain sdh2, active compounds read low 0.993 | S. cerevisiae deletion strains, locus YLR027C, strain aat2, active compounds read low 0.997 | S. cerevisiae deletion strains, locus YLR039C, strain RIC1, active compounds read low 0.993 | S. cerevisiae deletion strains, locus YLR058C, strain SHM2, active compounds read low 0.985 | S. cerevisiae deletion strains, locus YLR102C, strain apc9, active compounds read low 0.988 | S. cerevisiae deletion strains, locus YLR113W, strain HOG1, active compounds read low 0.985 | S. cerevisiae deletion strains, locus YLR221C, strain rsa3, active compounds read low 0.957 | S. cerevisiae deletion strains, locus YLR258W, strain gsy2, active compounds read low 0.998 | S. cerevisiae deletion strains, locus YLR262C, strain YPT6 (second series), active compounds read low 0.978 | S. cerevisiae deletion strains, locus YLR262C, strain YPT6, active compounds read low 1.04 | S. cerevisiae deletion strains, locus YLR268W, strain sec22, active compounds read low 0.945 | S. cerevisiae deletion strains, locus YLR320W, strain mms22, active compounds read low 0.963 | S. cerevisiae deletion strains, locus YLR330W, strain CHS5, active compounds read low 0.995 | S. cerevisiae deletion strains, locus YLR342W, strain FKS1 (second series), active compounds read low 0.896 | S. cerevisiae deletion strains, locus YLR342W, strain FKS1, active compounds read low 0.985 | S. cerevisiae deletion strains, locus YLR357W, strain rsc2, active compounds read low 0.955 | S. cerevisiae deletion strains, locus YLR370C, strain arc18, active compounds read low 0.977 | S. cerevisiae deletion strains, locus YLR371W, strain rom2, active compounds read low 0.993 | S. cerevisiae deletion strains, locus YLR384C, strain iki3, active compounds read low 0.972 | S. cerevisiae deletion strains, locus YML016C, strain PPZ1, active compounds read low 0.979 | S. cerevisiae deletion strains, locus YML032C, strain rad52, active compounds read low 0.945 | S. cerevisiae deletion strains, locus YML120C, strain ndi1, active compounds read low 0.964 | S. cerevisiae deletion strains, locus YML124C, strain tub3, active compounds read low 0.98 | S. cerevisiae deletion strains, locus YMR058W, strain fet3, active compounds read low 0.975 | S. cerevisiae deletion strains, locus YMR078C, strain ctf18, active compounds read low 0.969 | S. cerevisiae deletion strains, locus YMR125W, strain sto1, active compounds read low 0.978 | S. cerevisiae deletion strains, locus YMR129W, active compounds read low 0.993 | S. cerevisiae deletion strains, locus YMR205C, strain PFK2, active compounds read low 0.961 | S. cerevisiae deletion strains, locus YMR231W, strain pep5, active compounds read low 0.991 | S. cerevisiae deletion strains, locus YMR263W, strain SAP30, active compounds read low 0.942 | S. cerevisiae deletion strains, locus YMR307W, strain GAS1, active compounds read low 0.937 | S. cerevisiae deletion strains, locus YNL067W, strain RPL9B, active compounds read low 0.974 | S. cerevisiae deletion strains, locus YNL071W, strain lat1, active compounds read low 1.06 | S. cerevisiae deletion strains, locus YNL128W, strain TEP1, active compounds read low 1 | S. cerevisiae deletion strains, locus YNL153C, strain GIM3, active compounds read low 0.953 | S. cerevisiae deletion strains, locus YNL183C, strain NPR1, active compounds read low 0.945 | S. cerevisiae deletion strains, locus YNL209W, strain ssb2, active compounds read low 0.999 | S. cerevisiae deletion strains, locus YNL233W, strain BNI4, active compounds read low 0.917 | S. cerevisiae deletion strains, locus YNL248C, strain rpa49, active compounds read low 0.983 | S. cerevisiae deletion strains, locus YNL250W, strain rad50, active compounds read low 0.936 | S. cerevisiae deletion strains, locus YNL271C, strain bni1, active compounds read low 0.983 | S. cerevisiae deletion strains, locus YNL298W, strain CLA4, active compounds read low 0.974 | S. cerevisiae deletion strains, locus YNL322C, strain KRE1 (second series), active compounds read low 0.968 | S. cerevisiae deletion strains, locus YNL322C, strain KRE1, active compounds read low 0.991 | S. cerevisiae deletion strains, locus YNR049C, strain mso1, active compounds read low 0.971 | S. cerevisiae deletion strains, locus YNR052C, strain pop2, active compounds read low 0.987 | S. cerevisiae deletion strains, locus YOL006C, strain TOP1, active compounds read low 0.876 | S. cerevisiae deletion strains, locus YOL012C, strain htz1 0.444 | S. cerevisiae deletion strains, locus YOL147C, strain pex11, active compounds read low 0.991 | S. cerevisiae deletion strains, locus YOR001W, strain rrp6, active compounds read low 1.01 | S. cerevisiae deletion strains, locus YOR061W, strain CKA2, active compounds read low 0.995 | S. cerevisiae deletion strains, locus YOR069W, strain VPS5, active compounds read low 0.984 | S. cerevisiae deletion strains, locus YOR070C, strain gyp1, active compounds read low 0.99 | S. cerevisiae deletion strains, locus YOR080W, strain dia2, active compounds read low 0.968 | S. cerevisiae deletion strains, locus YOR083W, strain WHI5, active compounds read low 0.953 | S. cerevisiae deletion strains, locus YOR106W, strain vam3, active compounds read low 0.926 | S. cerevisiae deletion strains, locus YOR136W, strain idh2, active compounds read low 0.966 | S. cerevisiae deletion strains, locus YOR144C, strain elg1, active compounds read low 0.992 | S. cerevisiae deletion strains, locus YOR231W, strain MKK1, active compounds read low 0.97 | S. cerevisiae deletion strains, locus YOR265W, strain rbl2, active compounds read low 0.993 | S. cerevisiae deletion strains, locus YOR270C, strain vph1, active compounds read low 0.925 | S. cerevisiae deletion strains, locus YOR290C, strain snf2, active compounds read low 0.964 | S. cerevisiae deletion strains, locus YOR316C, strain cot1, active compounds read low 0.988 | S. cerevisiae deletion strains, locus YPL051W, strain arl3, active compounds read low 0.985 | S. cerevisiae deletion strains, locus YPL055C, strain LGE1, active compounds read low 0.954 | S. cerevisiae deletion strains, locus YPL078C, strain atp4, active compounds read low 0.973 | S. cerevisiae deletion strains, locus YPL106C, strain sse1, active compounds read low 0.96 | S. cerevisiae deletion strains, locus YPL240C, strain hsp82, active compounds read low 0.985 | S. cerevisiae deletion strains, locus YPL241C, strain CIN2, active compounds read low 0.987 | S. cerevisiae deletion strains, locus YPL256C, strain CLN2, active compounds read low 0.971 | S. cerevisiae deletion strains, locus YPR119W, strain clb2, active compounds read low 0.992 | S. cerevisiae deletion strains, locus YPR141C, strain kar3, active compounds read low 0.99 | S. cerevisiae deletion strains, locus YPR163C, strain tif3, active compounds read low 0.986 | S. cerevisiae deletion strains, locus YPR167C, strain met16, active compounds read low 0.992 | S. cerevisiae deletion strains, strain wtn01, active compounds read low 0.922 | S. cerevisiae strains, strain wild type, active compounds read low 0.909
